Experiment [1] addresses Progesterone receptor (Homo sapiens) (UniProt P06401). Briefly: qHTS assay to identify small molecule agonists of the progesterone receptor (PR) signaling pathway (AID 1346784; calls by dose curve; also: nearly all actives have a fitted effect of over 30% in size; also: potency is read from the fitted curve at half-maximal effect). The gist of the method: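 Agonist mode, quantitative HTS format in a HEK 293T line expressing a UAS-controlled beta-lactamase reporter; 16 hr compound exposure at 37C in 2% charcoal-stripped FBS, then LiveBLAzer B/G FRET fluorescence.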

The target is the same in experiment [2]. Briefly: qHTS assay to identify small molecule antagonists of the progesterone receptor (PR) signaling pathway (AID 1346795; active = well fitted inhibition curve with a large enough effect in the signal ratio in the repeat runs, not every such curve was filed as active; the % refers to the signal ratio). The gist of the method:
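HEK293T PR-UAS-bla reporter cells in charcoal-stripped serum (2%) received compound after a 6 hr settling period, followed by R5020 agonist at 1 nM final; 16 hr incubation preceded the FRET substrate step and fluorescence measurement.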

Experiment [3] is described as follows: qHTS assay to identify small molecule antagonists of the progesterone receptor (PR) signaling pathway - cell viability counter screen (AID 1346798). Also: series mostly up to about 92 µM; nearly all actives have a fitted effect of over 50% in size. In short, it runs like this: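 Same-well multiplex: after 16 hr at 37C with compound and R5020 stimulation, HEK293T cells carrying a UAS-bla reporter received LiveBLAzer substrate (2 hr RT), then CellTiter-Glo (30 min RT) for luminescent viability.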

Experiment [4] in a line: qHTS assay to identify small molecule agonists of the progesterone receptor (PR) signaling pathway - cell viability counter screen (AID 1346799; calls by dose curve; also: nearly all actives have a fitted effect of over 45% in size). The gist of the method:
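Counter screen for cytotoxicity: compound-treated PR-UAS-bla HEK293T cells (16 hr, 37C, 5% CO2) were assayed with CellTiter-Glo, luminescence measured after 30 min at room temperature.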

Experiment [5] in a line: qHTS assay to identify small molecule antagonists of the TGF-beta/Smad signaling pathway - cell viability counter screen (AID 1346824). Also: nearly all actives have a fitted effect of over 50% in size. In short, it runs like this:
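Cytotoxicity counter-screen run in the same wells as the beta-lactamase Smad reporter read: CellTiter-Glo luminescence after 30 min at room temperature. HEK 293T SBE-bla cells had 5 hr compound exposure at 37 C with TGF-beta1 (0.25 ng/mL stock).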

The nature of experiment [6]: qHTS assay to identify small molecule agonists of the TGF-beta/Smad signaling pathway - cell viability counter screen (AID 1346829). Also: top concentration of the series differs between compounds; nearly all actives have a fitted effect of over 45% in size. In short, it runs like this: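 HEK 293T SBE-bla line, 5 hr compound exposure at 37 C, multiplexed CellTiter-Glo viability read by luminescence.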
Experiment [7] can be described thus: qHTS assay to identify small molecule agonists of the TGF-beta/Smad signaling pathway (AID 1346859; active = well fitted activation curve with a large enough effect in the signal ratio in the repeat runs, not every such curve was filed as active; the % refers to the signal ratio; also: series mostly up to about 77 µM). In short, it runs like this: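 Smad-responsive beta-lactamase reporter cells (HEK 293T) received compounds from DMSO stocks after overnight attachment, were incubated 5 hr, then treated 2 hr with FRET substrate before dual-emission fluorescence measurement (405 nm excitation).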

The target of experiment [8] is Thyrotropin-releasing hormone receptor (Homo sapiens) (UniProt P34981). Nature of the experiment: qHTS assay to identify small molecule antagonists of the thyrotropin-releasing hormone receptor (TRHR) signaling pathway (AID 1346877; active = well fitted inhibition curve with a large enough effect in the repeat runs, not every such curve was filed as active; also: series mostly up to about 51 µM). The gist of the method: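 Cells (TRHR-HEK293) are plated and kept 18 h at 37 °C/5% CO2. A calcium-sensitive dye is added for 2 h, compound follows for 5 min at room temperature, and TRH is then given at 1 nM final.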
Chain of Thyrotropin-releasing hormone receptor (Homo sapiens) (P34981 whole entry, looked up): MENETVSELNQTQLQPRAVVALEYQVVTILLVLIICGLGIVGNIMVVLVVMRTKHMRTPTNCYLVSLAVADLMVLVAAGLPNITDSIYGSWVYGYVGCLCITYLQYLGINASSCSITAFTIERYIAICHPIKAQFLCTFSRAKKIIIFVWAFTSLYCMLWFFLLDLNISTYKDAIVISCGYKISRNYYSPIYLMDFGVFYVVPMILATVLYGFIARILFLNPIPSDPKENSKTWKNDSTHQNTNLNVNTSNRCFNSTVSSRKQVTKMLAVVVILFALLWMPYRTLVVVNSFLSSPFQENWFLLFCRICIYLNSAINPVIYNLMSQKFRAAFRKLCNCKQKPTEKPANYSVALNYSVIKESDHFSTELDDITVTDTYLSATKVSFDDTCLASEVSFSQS

Experiment [9] shares this target. Briefly: qHTS assay to identify small molecule agonists of the thyrotropin-releasing hormone receptor (TRHR) signaling pathway (AID 1346891; calls by dose curve;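 also: HEK293 cells expressing TRHR with calcium dye readout; series mostly up to about 58 µM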). The gist of the method: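 Agonist-mode calcium mobilisation screen: TRHR-transfected HEK293 cells cultured overnight (18 h), dye-loaded for 2 h at 37 °C, exposed to compounds, and monitored by fluorescence for 3 min.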
The nature of experiment [10]: Human pregnane X receptor (PXR) small molecule agonists, qHTS cell viability counter screen (AID 1346977). Also: nearly all actives have a fitted effect of over 50% in size. The gist of the method: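 Measures live-cell protease fluorescence (CellTiter-Fluor) in PXR-Luc HepG2 cells treated 24hr with compounds at 37C. Cells had 5hr to attach before pin transfer of DMSO solutions.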
Experiment [11] can be described thus: Caspase-3/7 induction in HepG2 cells by small molecules, qHTS assay (AID 1346978). Also: nearly all actives have a fitted effect of over 15% in size. In short, it runs like this:
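Caspase-3/7 induction was measured by Caspase-Glo 3/7 luminescence (30 min, room temperature) after a 17 hr compound exposure of wild-type HepG2 cells seeded at 2,000 per well and pre-incubated 5 hr.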

Experiment [12] can be described thus: Caspase-3/7 induction in CHO-K1 cells by small molecules, qHTS cell viability counter screen (AID 1346979). Also: nearly all actives have a fitted effect of over 35% in size. In short, it runs like this:
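In the same wells as the caspase read, viability of compound-treated wild-type CHO-K1 cells was assessed using CellTiter-Fluor, added after 16hr at 37C and measured by fluorescence following 1hr further incubation.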

Experiment [13] can be described thus: Caspase-3/7 induction in CHO-K1 cells by small molecules, qHTS assay (AID 1346980). Also: nearly all actives have a fitted effect of over 15% in size. In short, it runs like this:
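Luminescent Caspase-Glo 3/7 read (30min, room temperature) quantified apoptosis induction. Cells were wild-type CHO-K1, treated with compound for 17hr at 37 C and 5% CO2.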

A short description of experiment [14]: Caspase-3/7 induction in HepG2 cells by small molecules, qHTS cell viability counter screen (AID 1346981). Also: series mostly up to about 92 µM; nearly all actives have a fitted effect of over 30% in size. In short, it runs like this:
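Steps: seed 2,000 HepG2 cells per well; incubate 5 hr at 37 C; pin-add compounds in DMSO; incubate 16 hr; add CellTiter-Fluor; after 1 hr at 37 C and 5% CO2, read fluorescence.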

The target of experiment [15] is Cytochrome P450 2D6 (Homo sapiens) (UniProt P10635). Briefly: Cytochrome P450 Family 2 Subfamily D Member 6 (CYP2D6) small molecule antagonists: luciferase reporter qHTS assay (AID 1671196). Also: nearly all actives have a fitted effect of over 50% in size. Also: potency is read from the fitted curve at half-maximal effect. The gist of the method:
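P450-Glo format: CYP2D6 converts a proluciferin substrate to luciferin in an NADPH-driven reaction lasting 1 h at room temperature. Light output, proportional to CYP2D6 activity, reflects interference by test chemicals.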

The target in experiment [16] is Cytochrome P450 2C19 (Homo sapiens) (UniProt P33261). Nature of the experiment: Cytochrome P450 Family 2 Subfamily C Member 19 (CYP2C19) small molecule antagonists: luciferase reporter qHTS assay (AID 1671197). Also: nearly all actives have a fitted effect of over 65% in size. Also: potency is read from the fitted curve at half-maximal effect. In short, it runs like this: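 First, compounds are pinned into enzyme-substrate mix and held 10 min at room temperature. Second, NADPH regeneration solution is added and plates incubate 1 h at 37C. Third, detection reagent is added and luminescence read after 20 min.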
Chain of Cytochrome P450 2C19 (Homo sapiens) (P33261 whole entry, looked up): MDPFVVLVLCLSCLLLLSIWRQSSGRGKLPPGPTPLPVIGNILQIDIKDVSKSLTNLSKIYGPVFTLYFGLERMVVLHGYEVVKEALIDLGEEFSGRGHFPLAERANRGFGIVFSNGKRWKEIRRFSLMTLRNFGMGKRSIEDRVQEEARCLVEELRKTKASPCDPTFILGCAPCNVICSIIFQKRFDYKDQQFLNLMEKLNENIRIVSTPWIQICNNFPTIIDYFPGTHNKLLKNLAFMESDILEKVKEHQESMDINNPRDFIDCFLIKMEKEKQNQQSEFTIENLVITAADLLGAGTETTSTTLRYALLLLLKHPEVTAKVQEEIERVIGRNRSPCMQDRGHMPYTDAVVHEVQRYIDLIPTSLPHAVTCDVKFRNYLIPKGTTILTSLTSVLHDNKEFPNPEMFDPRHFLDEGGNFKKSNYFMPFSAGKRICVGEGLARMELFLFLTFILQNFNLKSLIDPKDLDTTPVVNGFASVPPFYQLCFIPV

Experiment [17] has as its target Nuclear receptor subfamily 1 group I member 2 (Rattus norvegicus) (UniProt Q9R1A7). Briefly: Rat pregnane X receptor (rPXR) activation by small molecules, qHTS assay (AID 1346983). Also: nearly all actives have a fitted effect of over 20% in size. Particulars: rPXR luciferase reporter cells, One-Glo luminescence, 24 h; max activation: stronger effect = higher value. The gist of the method:
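Luminescent readout (One-Glo luciferase, 30 min room temperature) followed 24 hr compound treatment at 37 C of rPXR cells plated 2,000 per well and preincubated 5hr; qHTS format with compounds delivered in DMSO.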

Experiment [18] has as its target Nuclear receptor subfamily 1 group I member 2 (Homo sapiens) (UniProt O75469). Briefly: CYP3A4 induction through human pregnane X receptor (PXR) by small molecules, qHTS assay (AID 1346984). Also: nearly all actives have a fitted effect of over 40% in size. The gist of the method: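 Steps: seed DPX-2 cells, 5 hr at 37C; pin-transfer compounds; 24 hr at 37C; add Luciferin-IPA (3uM final), 3 hr at 37C; add One-Glo, 30 min RT; read luminescence.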

The target is the same in experiment [19]. Nature of the experiment: Human pregnane X receptor (PXR) activation by small molecules, qHTS assay (AID 1346985). Also: nearly all actives have a fitted effect of over 40% in size. In short, it runs like this: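 DPX-2 cells (HepG2 co-transfected with a PXR response element and a CYP3A4-promoter luciferase construct) were seeded at 2,000 per well, rested 5 hr at 37C, then exposed to DMSO-dissolved compounds for 24 hr. Activation was read as luciferase luminescence.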

For experiment [20] the target is unchanged. Nature of the experiment: Human pregnane X receptor (PXR) small molecule agonists, qHTS assay (AID 1346982). Also: nearly all actives have a fitted effect of over 35% in size. In short, it runs like this: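 Agonist mode qHTS: PXR-Luc HepG2 cells plated 5 hr before DMSO-dissolved compounds were pinned in, cultured 24 hr at 37 C, 5% CO2; ONE-Glo luminescence readout.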

The results in this text go back to PubChem BioAssay (Tox21).

SMILES strings stand for the structures. Several values for one entry are separate records, joined by “and”; a condition that tells them apart may be missing. Identical values can stand only once. Inconclusive results are not listed. A structure can be active in one record and inactive in another. Activity calls are given as the source filed them. Unless noted, calls follow the shape of the dose curve; as a rule, active = well fitted curve in the direction sought with a large enough effect in the repeat runs; inconclusive = weak or mixed curves; inactive = no such curve, though single readings can be large; an effect the other way counts as inactive or inconclusive.
% is scaled to controls: 0 for no effect and ±100 for the full control effect.

Chain of Cytochrome P450 2D6 (Homo sapiens) (P10635 whole entry, looked up): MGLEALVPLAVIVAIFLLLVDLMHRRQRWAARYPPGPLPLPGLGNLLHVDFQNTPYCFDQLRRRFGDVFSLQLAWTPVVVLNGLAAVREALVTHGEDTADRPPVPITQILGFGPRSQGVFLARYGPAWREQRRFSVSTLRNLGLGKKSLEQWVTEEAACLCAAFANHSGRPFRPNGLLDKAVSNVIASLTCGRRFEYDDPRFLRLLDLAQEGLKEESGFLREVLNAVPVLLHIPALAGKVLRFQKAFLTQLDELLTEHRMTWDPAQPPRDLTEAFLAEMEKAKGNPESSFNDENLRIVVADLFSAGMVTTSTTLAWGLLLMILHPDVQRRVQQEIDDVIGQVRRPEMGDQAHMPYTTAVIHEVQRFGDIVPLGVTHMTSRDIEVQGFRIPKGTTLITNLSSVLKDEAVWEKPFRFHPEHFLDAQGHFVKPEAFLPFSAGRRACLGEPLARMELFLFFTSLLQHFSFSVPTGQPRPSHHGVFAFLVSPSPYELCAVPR
Chain of Nuclear receptor subfamily 1 group I member 2 (Homo sapiens) (O75469 whole entry, looked up): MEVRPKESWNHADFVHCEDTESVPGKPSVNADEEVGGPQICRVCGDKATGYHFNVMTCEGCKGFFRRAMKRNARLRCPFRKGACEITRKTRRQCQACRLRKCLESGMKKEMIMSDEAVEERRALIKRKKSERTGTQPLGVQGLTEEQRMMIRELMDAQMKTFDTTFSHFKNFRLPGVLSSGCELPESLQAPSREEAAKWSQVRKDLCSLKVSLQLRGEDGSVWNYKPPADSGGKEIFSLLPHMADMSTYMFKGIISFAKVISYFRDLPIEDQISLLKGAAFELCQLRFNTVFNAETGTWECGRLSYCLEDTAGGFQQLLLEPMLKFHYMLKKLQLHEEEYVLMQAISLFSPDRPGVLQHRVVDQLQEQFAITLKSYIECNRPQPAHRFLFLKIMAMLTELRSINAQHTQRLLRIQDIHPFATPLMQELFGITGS
Chain of Progesterone receptor (Homo sapiens) (P06401 whole entry, looked up): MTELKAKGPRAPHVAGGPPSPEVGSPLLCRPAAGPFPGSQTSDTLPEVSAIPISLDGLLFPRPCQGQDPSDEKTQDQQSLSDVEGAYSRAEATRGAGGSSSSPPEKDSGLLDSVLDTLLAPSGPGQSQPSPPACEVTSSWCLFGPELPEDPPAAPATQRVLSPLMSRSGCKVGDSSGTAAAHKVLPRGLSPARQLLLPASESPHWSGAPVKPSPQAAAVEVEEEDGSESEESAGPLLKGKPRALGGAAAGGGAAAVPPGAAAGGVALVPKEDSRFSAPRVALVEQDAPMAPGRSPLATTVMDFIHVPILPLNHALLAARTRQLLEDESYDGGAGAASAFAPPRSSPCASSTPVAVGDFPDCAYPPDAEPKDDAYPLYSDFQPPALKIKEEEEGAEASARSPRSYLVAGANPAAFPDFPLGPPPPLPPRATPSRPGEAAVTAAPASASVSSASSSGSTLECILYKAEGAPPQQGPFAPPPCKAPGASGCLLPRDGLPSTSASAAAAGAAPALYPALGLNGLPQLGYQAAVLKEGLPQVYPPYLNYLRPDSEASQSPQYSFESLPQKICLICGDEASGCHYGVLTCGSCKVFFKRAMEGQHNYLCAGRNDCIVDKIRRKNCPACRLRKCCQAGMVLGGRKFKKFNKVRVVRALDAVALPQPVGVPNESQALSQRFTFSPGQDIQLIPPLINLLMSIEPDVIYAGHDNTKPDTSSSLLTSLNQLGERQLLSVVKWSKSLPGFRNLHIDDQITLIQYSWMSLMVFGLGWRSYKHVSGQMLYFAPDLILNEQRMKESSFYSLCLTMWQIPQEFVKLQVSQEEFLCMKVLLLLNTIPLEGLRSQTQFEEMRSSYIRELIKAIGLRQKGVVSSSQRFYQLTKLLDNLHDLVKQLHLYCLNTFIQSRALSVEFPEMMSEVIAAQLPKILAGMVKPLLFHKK
Chain of Nuclear receptor subfamily 1 group I member 2 (Rattus norvegicus) (Q9R1A7 whole entry, looked up): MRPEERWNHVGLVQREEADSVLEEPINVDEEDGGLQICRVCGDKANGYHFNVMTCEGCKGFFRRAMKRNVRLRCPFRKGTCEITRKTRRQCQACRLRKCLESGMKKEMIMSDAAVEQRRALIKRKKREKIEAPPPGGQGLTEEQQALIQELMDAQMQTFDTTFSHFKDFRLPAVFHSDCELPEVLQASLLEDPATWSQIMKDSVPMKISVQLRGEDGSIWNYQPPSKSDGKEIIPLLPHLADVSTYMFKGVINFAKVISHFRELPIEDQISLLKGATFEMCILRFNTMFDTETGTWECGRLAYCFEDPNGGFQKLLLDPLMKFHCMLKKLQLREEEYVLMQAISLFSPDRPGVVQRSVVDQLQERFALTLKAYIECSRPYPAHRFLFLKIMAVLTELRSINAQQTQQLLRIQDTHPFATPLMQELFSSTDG

As for `CN1CCC[C@H]1c1cccnc1`, the Potency result in [1], in experiment [2], in experiment [3], in experiment [4], in experiment [5] and in experiment [6] was “inactive” each time. The Potency entry in experiment [8], in experiment [9], in experiment [10], in experiment [11], in [12] and in experiment [13] was “inactive” in each case. Moreover, the Potency result in [14] and in experiment [16] was “inactive” in each case. Moreover, the call in experiment [7] was inactive. Moreover, the Potency in experiment [15] is 35.3 µM (active) and inactive.

With `NC1CCCCC1`, the Potency result in experiment [1], in [2], in experiment [3], in experiment [4], in experiment [5] and in experiment [6] was “inactive” in each case. The Potency entry in experiment [8], in experiment [9], in experiment [10], in experiment [11], in [13] and in experiment [14] was “inactive” in each case. The Potency entry in [15] was “inactive”. Moreover, the result in experiment [7] was inactive. The Potency in experiment [16] is 35.8 µM (active) and inactive.

`O=C(O)c1ccccc1`: the Potency result in experiment [1] was “inactive and 596 nM (active)”; in experiment [15], 37.4 µM (active) and inactive; in experiment [16], 33.3 µM (active) and 3.47 µM (active) and inactive. Moreover, the Potency result in experiment [2], in experiment [3], in experiment [4], in experiment [5], in experiment [6] and in experiment [10] was “inactive” each time. The Potency result in experiment [11], in experiment [13] and in experiment [14] was “inactive” each time. The molecule was called inactive in [7].

Turning to `CN(C)C(=O)Nc1ccc(Cl)c(Cl)c1`, the Potency result in experiment [1], in experiment [2], in experiment [3], in experiment [4], in experiment [5] and in experiment [6] was “inactive” each time. Also, the Potency entry in experiment [8], in [9], in [10], in experiment [11], in [12] and in experiment [13] was “inactive” throughout. For the same molecule, the Potency result in experiment [14] and in experiment [18] was “inactive” in each case. Moreover, the outcome in experiment [7] and in experiment [19] was inactive. Further, the max activation in experiment [17] was -0.866% (inactive). Further, the Potency in experiment [15] was 31.6 µM (active) and inactive; in [16], 39.8 µM (active) and 71 µM (active) and inactive.

For the molecule `CCCCNC(=O)NS(=O)(=O)c1ccc(C)cc1`, the Potency entry in [1], in [2], in experiment [3], in [4], in experiment [5] and in [6] was “inactive” throughout. For the same molecule, the Potency result in [8], in [9], in experiment [10], in [11], in [13] and in experiment [14] was “inactive” each time. For the same molecule, the result in experiment [7] was inactive.

On to `C=CCc1ccc(O)c(OC)c1`, for which the Potency entry in [1], in experiment [2], in experiment [3], in experiment [4], in [5] and in experiment [6] was “inactive” each time. Further, the Potency result in [8], in experiment [9], in experiment [10], in experiment [11], in experiment [13] and in experiment [14] was “inactive” in each case. For the same molecule, the Potency entry in experiment [20] and in experiment [18] was “inactive” throughout. Also, the call in experiment [7] and in experiment [19] was inactive. The max activation in [17] was -1.79% (inactive). The Potency in experiment [15] was 9.97 µM (active) and inactive; in experiment [16] it was 39.7 µM (active) and 56.4 µM (active) and inactive.
